Assay [1] concerns the target Guanine nucleotide-binding protein G(i) subunit alpha-1 (Homo sapiens) (UniProt P63096). Put plainly: qHTS Assay for Inhibitors of RGS12 GoLoco Motif Activity (Green Fluorophore) (AID 879).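 Note: negative values mean loss of peptide binding seen as reduced polarization.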 Put shortly:
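Fluorescence polarization assay: 50 nM Gαi1 with 10 nM FITC-labeled RGS12 GoLoco peptide in 10 mM Tris pH 7.5, 150 mM NaCl, 0.1 mM GDP, 0.05% NP40, 10 min at room temperature with compound.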

Assay [2] has as its target Pyruvate kinase PKM (Homo sapiens) (UniProt P14618). Put plainly: qHTS Assay for Activators of Human Muscle Pyruvate Kinase (AID 954; active = well fitted curve in the direction sought with a large enough effect, not every such curve was filed as active). Put shortly: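 Purified human PKM2 (0.1 nM) with 0.5 mM PEP (Km) and 0.1 mM ADP in 50 mM imidazole pH 7.2, KCl, MgCl2, 1 h at room temperature; ATP formed read by coupled luciferase luminescence. Normalized to no-enzyme/110 uM thiadiazolimine inhibition; 0.3 nM enzyme column for activation.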
(In general: Quantitative high-throughput screening tests each substance at several concentrations.)

The nature of assay [3]: S16 Schwann cell viability assay (CellTiter-Glo assay) (AID 624031).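 Note: cellular ATP luminescence as a viability measure; nearly all actives have a fitted effect of over 70% in size.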 A digest of the protocol:
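Native S16 rat Schwann cells, 500-750 cells/well in DMEM with 10% FBS, dosed with compound after overnight culture and incubated 24h at 37 degree Celsius/5% CO2. Viability by CellTiter-Glo luminescence; % activity normalized to no-cell wells and DMSO-treated cells.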
Background: Cellular ATP, detected with luciferase, serves as a proxy for viable cell number.

The subject of a further assay is ATS189. Put plainly: qHTS profiling for inhibitors of Plasmodium falciparum proliferation (AID 504749). Note: nearly all actives have a fitted effect of over 60% in size. Note: potency is the fitted concentration of half-maximal effect. The following applies: P. falciparum in erythrocytes, SYBR Green DNA, 72 h; series mostly up to 12.8 µM. Put shortly:
(§1)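 Readout was DNA-dye fluorescence from lysed cultures, ex 485/em 535 nm. Parasitized red cells had grown 72 h with compound; data scaled between 0.29 uM artemisinin and DMSO wells and corrected using vehicle-only plates.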

The test system of another assay is CP191. Described as above. The following applies: P. falciparum in erythrocytes, SYBR Green DNA, 72 h; series mostly up to 12.8 µM. A digest of the protocol: as §1
Another assay relates to CP247. Described as above. The following applies: P. falciparum in erythrocytes, SYBR Green DNA, 72 h; series mostly up to 12.8 µM. Put shortly: as §1
A further assay concerns CP250. The assay is described as above. To be noted: P. falciparum in erythrocytes, SYBR Green DNA, 72 h; series mostly up to 12.8 µM. A digest of the protocol:
as §1

The subject of a further assay is CP256. Described as above. The following applies: P. falciparum in erythrocytes, SYBR Green DNA, 72 h; series mostly up to 12.8 µM. Put shortly:
as §1

The next assay deals with CP262. The description is as above. To be noted: P. falciparum in erythrocytes, SYBR Green DNA, 72 h; series mostly up to 12.8 µM. Put shortly:
as §1

In the next assay the test system is CP325. Described as above. To be noted: P. falciparum in erythrocytes, SYBR Green DNA, 72 h; series mostly up to 12.8 µM. A digest of the protocol:
as §1

The next assay deals with Dd2. Described as above. To be noted: P. falciparum in erythrocytes, SYBR Green DNA, 72 h; series mostly up to 12.8 µM. Put shortly: as §1
The subject of another assay is JCK. The assay is described as above. The following applies: P. falciparum in erythrocytes, SYBR Green DNA, 72 h; series mostly up to 12.8 µM. Put shortly:
as §1

The next assay deals with N140. The assay is described as above. The following applies: P. falciparum in erythrocytes, SYBR Green DNA, 72 h; series mostly up to 12.8 µM. A digest of the protocol:
as §1

The next assay relates to PC15. The assay is described as above. To be noted: P. falciparum in erythrocytes, SYBR Green DNA, 72 h; series mostly up to 12.8 µM. A digest of the protocol:
as §1

For the next assay, the system named is PC49. The description is as above. The following applies: P. falciparum in erythrocytes, SYBR Green DNA, 72 h; series mostly up to 12.8 µM. Put shortly: as §1
The test system of the next assay is SC27B. The assay is described as above. The following applies: P. falciparum in erythrocytes, SYBR Green DNA, 72 h; series mostly up to 12.8 µM. A digest of the protocol:
as §1

For another assay, the system named is TAB113. The description is as above. The following applies: P. falciparum in erythrocytes, SYBR Green DNA, 72 h; series mostly up to 12.8 µM. A digest of the protocol: as §1
In another assay the test system is CP185. The description is as above. The following applies: P. falciparum in erythrocytes, SYBR Green DNA, 72 h; series mostly up to 12.8 µM. A digest of the protocol:
as §1

For a further assay, the system named is CP201. The description is as above. To be noted: P. falciparum in erythrocytes, SYBR Green DNA, 72 h; series mostly up to 12.8 µM. Put shortly:
as §1

For a further assay, the system named is CP329. The assay is described as above. The following applies: P. falciparum in erythrocytes, SYBR Green DNA, 72 h; series mostly up to 12.8 µM. A digest of the protocol: as §1

Records with an inconclusive call do not appear. Active and inactive are the calls of the source. Unless noted, calls come from the whole dose curve; as a rule, active = well fitted curve in the direction sought with a large enough effect; inconclusive = small, poorly fitted or top-dose-only effect, or another doubt; inactive = no such curve, though single readings can be large; an effect the other way counts as inactive or inconclusive.

Guanine nucleotide-binding protein G(i) subunit alpha-1 (Homo sapiens), sequence (P63096 whole entry, looked up): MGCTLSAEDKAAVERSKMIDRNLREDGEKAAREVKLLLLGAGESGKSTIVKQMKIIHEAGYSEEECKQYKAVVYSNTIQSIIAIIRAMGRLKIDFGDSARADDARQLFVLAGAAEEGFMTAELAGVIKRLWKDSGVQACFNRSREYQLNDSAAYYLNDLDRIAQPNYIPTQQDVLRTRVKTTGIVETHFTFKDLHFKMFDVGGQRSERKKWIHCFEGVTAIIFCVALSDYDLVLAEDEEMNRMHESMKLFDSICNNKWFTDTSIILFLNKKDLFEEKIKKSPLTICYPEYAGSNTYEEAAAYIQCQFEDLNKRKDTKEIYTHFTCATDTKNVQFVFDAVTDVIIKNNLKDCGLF
Pyruvate kinase PKM (Homo sapiens), sequence (P14618 whole entry, looked up): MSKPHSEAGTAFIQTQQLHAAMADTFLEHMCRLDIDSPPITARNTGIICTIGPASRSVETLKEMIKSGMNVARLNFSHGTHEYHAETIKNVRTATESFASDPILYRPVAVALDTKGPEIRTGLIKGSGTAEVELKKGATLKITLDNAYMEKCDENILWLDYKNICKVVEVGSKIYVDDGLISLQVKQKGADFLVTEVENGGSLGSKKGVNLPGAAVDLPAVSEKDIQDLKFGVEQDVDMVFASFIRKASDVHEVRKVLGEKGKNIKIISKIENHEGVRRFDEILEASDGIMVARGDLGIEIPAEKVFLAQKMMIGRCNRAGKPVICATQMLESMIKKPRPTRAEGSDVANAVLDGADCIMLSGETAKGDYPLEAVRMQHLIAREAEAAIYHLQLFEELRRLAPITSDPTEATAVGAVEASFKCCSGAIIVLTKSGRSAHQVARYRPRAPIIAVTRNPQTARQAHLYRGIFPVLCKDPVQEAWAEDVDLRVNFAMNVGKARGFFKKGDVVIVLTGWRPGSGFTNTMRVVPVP

Take `NC(=O)c1cc[n+](CC2=C(C(=O)O)N3C(=O)[C@@H](NC(=O)[C@H](c4ccccc4)S(=O)(=O)[O-])[C@@H]3SC2)cc1`: the Potency result (in [1]; in [3]; in the assay with CP262) was “inactive” in each case. The compound was classed as inactive in [2]. Also, the Potency was 1580 nM (active) in the assay on ATS189; 1410 nM (active) with CP191; 3550 nM (active) in the assay on CP247; 3980 nM (active) with CP250; 3550 nM (active) with CP256; 4550 nM (active) in the assay on CP325. For the same compound, the Potency is 1260 nM (active) with Dd2; 4470 nM (active) in the assay on JCK; 1410 nM (active) with N140; 1000 nM (active) in the assay with PC15; 3160 nM (active) in the assay with PC49; 2510 nM (active) with SC27B. Moreover, the Potency with TAB113 is 1780 nM (active).

In the case of `CC(C)NC[C@H](O)c1cc(O)cc(O)c1`, the Potency result (in assay [1]; in [3]; in the assay on ATS189; in the assay with CP185; in the assay with CP191; with CP201) was “inactive” throughout. In addition, the Potency entry in the assay with CP247, in the assay with CP250, in the assay on CP256, in the assay with CP262, in the assay on CP325 and in the assay with CP329 was “inactive” throughout. Also, the Potency entry with Dd2, with JCK, in the assay on N140, with PC15, in the assay on PC49 and in the assay on SC27B was “inactive” each time. Besides, the Potency entry in the assay on TAB113 was “inactive”. Besides, the compound was called inactive in assay [2].

For `CC(=O)O[C@]1(C(C)=O)CC[C@@H]2[C@@H]3C=C(Cl)C4=CC(=O)[C@H]5C[C@@H]5[C@]4(C)[C@H]3CC[C@]21C`, the Potency entry in assay [1] was “inactive”. Besides, the outcome in [2] was inactive.

As to `CC(C)(Oc1ccc([C@@H]2CC2(Cl)Cl)cc1)C(=O)O`, the Potency result in assay [1] was “inactive”. For the same compound, in assay [2], the result was inactive.

For the compound `CCCCCN(CCCCC)C(=O)[C@H](CCC(=O)O)NC(=O)c1ccc(Cl)c(Cl)c1`, the Potency result in assay [1] is “inactive”. For the same compound, the compound was called inactive in assay [2].

In the case of `COc1ccc([C@H]2Sc3ccccc3N(CCN(C)C)C(=O)[C@H]2OC(C)=O)cc1`, in assay [2], the compound was called inactive.

As to `CC[C@]1(C)CC(=O)NC1=O`, the Potency result (in assay [1]; in assay [3]; with ATS189; in the assay with CP185; in the assay with CP191; with CP201) was “inactive” each time. Further, the Potency entry with CP247, with CP250, in the assay with CP256, with CP262, in the assay on CP325 and in the assay on CP329 was “inactive” each time. Also, the Potency entry with Dd2, with JCK, in the assay with N140, in the assay on PC15, with PC49 and with SC27B was “inactive” throughout. Moreover, the Potency entry with TAB113 is “inactive”. In addition, the call in assay [2] was inactive.

Turning to `COc1cc(=O)n(C)c2c(OC[C@@H](O)C(C)(C)O)cccc12`, the Potency result in [1] is “inactive”. The result in [2] was inactive.

In the case of `N[C@H](C(=O)N[C@@H]1C(=O)N2C(C(=O)O)=C(Cl)CS[C@@H]12)c1ccccc1`, the Potency entry in assay [1] is “inactive”. Moreover, in assay [2], the result was inactive.

`C[C@@H](C[N+](C)(C)C)OC(N)=O`: in [1], the Potency entry is “inactive”. The result in [2] was inactive.

On to `CC[C@H](NC(C)C)[C@H](O)c1ccc(O)c(O)c1`, for which the Potency entry (in [1]; in [3]; in the assay with ATS189; with CP185; with CP191; in the assay on CP201) was “inactive” throughout. In addition, the Potency result with CP256, with CP262, in the assay on CP325, in the assay on CP329, with Dd2 and with JCK was “inactive” each time. Moreover, the Potency result in the assay with N140, in the assay with PC49, in the assay with SC27B and in the assay on TAB113 was “inactive” each time. Also, the compound was classed as inactive in assay [2].

For the compound `N[C@@H](CO)C(=O)NNCc1ccc(O)c(O)c1O`, in [2], the call was inactive. Moreover, the Potency entry with ATS189, in the assay on CP185, in the assay with CP191, in the assay on CP201, with CP247 and with CP250 was “inactive” throughout. Also, the Potency entry with CP256, in the assay on CP262, with CP325, in the assay on CP329, in the assay with Dd2 and with JCK was “inactive” each time. Moreover, the Potency entry in the assay with N140, with PC15, in the assay on PC49, in the assay on SC27B and in the assay with TAB113 was “inactive” in each case.
